Measurements taken from PubChem BioAssay (NCI).
Compounds without any hit were thinned out: in the full panel of roughly 83,000, 20% have a hit.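 48-hour exposure, single concentration, 96-well plates; percent growth endpoint where 0 means no net growth. Active: below 10.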 Unmarked numbers belong to inactive results. Calls of active or inactive are those of the source.

Experiments:
Test in all cases: NCI-60 one-dose screen, 48 h (100 = growth as untreated, 0 = no growth, -100 = all killed)
SK-MEL-2 melanoma = details: 10 µM unless noted
EKVX NSCLC = details: 10 µM unless noted
SN12C renal = details: 10 µM unless noted
UO-31 renal = details: 10 µM unless noted
ACHN renal = details: 10 µM unless noted
A498 renal = details: 10 µM
HL-60(TB) leukemia = details: 10 µM unless noted
CCRF-CEM leukemia = details: 10 µM unless noted
CAKI-1 renal = details: 10 µM unless noted
TK-10 renal = details: 10 µM unless noted

Structure (SMILES) | growth (SK-MEL-2 melanoma) | growth (EKVX NSCLC) | growth (SN12C renal) | growth (UO-31 renal) | growth (ACHN renal) | growth (A498 renal) | growth (HL-60(TB) leukemia) | growth (CCRF-CEM leukemia) | growth (CAKI-1 renal) | growth (TK-10 renal)
Nc1nc([Se])c2ncn(C3OC(CO)C(O)C3O)c2n1 (centres undefined) | 104% | 62.9% | 94.7% | 84.9% | 84.3% | 95.3% | 41.7% | 16.3% | – | –
COc1ccc(/C=C\c2cc(OC)c(OC)c(OC)c2)cc1OCC(=O)Nc1nc2ccc(OC(F)(F)F)cc2s1 | 15.6% | 77% | 49.7% | 25.4% | 43.5% | 30.2% | – | 28.2% | 35.2% | –
CC(CO)NC1CCCCC1 (centres undefined) | 110% | 102% | 111% | 86.8% | 109% | 77.6% | 116% | 123% | 109% | –
CCOP1(=O)CC(C)=C(Cl)C(P(=O)(OCC)OCC)C1 (centres undefined) | 104% | 109% | 101% | – | 110% | 103% | 107% | -27.5% (active) | 110% | 135%
O=C(CC1(O)C(=O)N(Cc2ccccc2)c2ccccc21)c1ccc(C(=O)NCC2CCC3(CC2)OOC2(CCCCC2)OO3)cc1 (centres undefined) | 6.18% (active) | -63.3% (active) | -60.9% (active) | -81.2% (active) | -87.7% (active) | -88.7% (active) | -67.4% (active) | -41.2% (active) | – | –
COc1ccc(C/C(C)=C(\c2ccc(OCCN3CCOCC3)cc2)c2ccc(OC(=O)Cc3ccccc3)cc2)cc1 | -80.6% (active) | 17.9% | -73.7% (active) | -84.6% (active) | -3.31% (active) | -90.5% (active) | -59.3% (active) | -13.7% (active) | 7.71% (active) | –
Clc1cccc(NCOOC2(OOCNc3cccc(Cl)c3)CCCCC2)c1 | 80.8% | 55.1% | 91.9% | -73.7% (active) | 38.8% | 61% | 39.1% | 36.7% | 12.3% | –
COc1cccc(/C=C/[N+](=O)[O-])c1 | 97.4% | 89.2% | 99.5% | 45.8% | 74.7% | 43.8% | 17.4% | 51.2% | 96.8% | –
c1cnc2[nH]cc(-c3csc(-c4cn(CCCCN5CCCCC5)c5ccccc45)n3)c2c1 | 97.6% | 83.1% | 75.2% | 49.2% | 98.5% | 95.7% | 47.9% | 62.9% | – | –
CC(C)[C@@H]1NC(=O)[C@]2(C)CSC(=N2)c2csc(n2)CNC(=O)C[C@@H](/C=C/CCS)OC1=O | -28.2% (active) | 32.4% | 31.7% | 10.4% | 5.8% (active) | -74.8% (active) | 8.48% (active) | 9.97% (active) | – | –
COC(=O)[C@H](Cc1ccccc1)NC(=O)c1csc([C@@H](C[C@H](C(C)C)N(C)C(=O)[C@@H](NC(=O)[C@H]2CCCCN2C)C2CC2)OC(C)=O)n1 | 15.3% | 29.9% | 21.6% | 35.9% | 28.9% | -7.28% (active) | -43.1% (active) | 2.68% (active) | 24.1% | –
